Source: PubChem (several laboratories)
Myeloid diff MLP: promotes myeloid progenitor differentiation; 1% of 360,000 active; ER-HoxA9 myeloid progenitors, lysozyme-GFP differentiation, flow cytometry; calls only at 10 µM;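 active = normalized GFP-positive differentiation at or above the plate's own cutoff, the solvent-only control mean plus 3 SD; inconclusive = no clear call, values can overlap the other calls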;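 also: cells exposed to compound for four days before flow analysis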
DAGLB inh: diacylglycerol lipase beta (human) inhibition. Q8NCG7. HEK293T DAGLB membrane lysate, EnzChek fluorogenic substrate. inhibition, % at 5.17 µM. 0.059% of 340,000 active; in the data active = inhibition above about 34%;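 also: 0% = enzyme with vehicle and 100% = wells lacking enzyme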
Target sequence (Q8NCG7 whole entry, looked up): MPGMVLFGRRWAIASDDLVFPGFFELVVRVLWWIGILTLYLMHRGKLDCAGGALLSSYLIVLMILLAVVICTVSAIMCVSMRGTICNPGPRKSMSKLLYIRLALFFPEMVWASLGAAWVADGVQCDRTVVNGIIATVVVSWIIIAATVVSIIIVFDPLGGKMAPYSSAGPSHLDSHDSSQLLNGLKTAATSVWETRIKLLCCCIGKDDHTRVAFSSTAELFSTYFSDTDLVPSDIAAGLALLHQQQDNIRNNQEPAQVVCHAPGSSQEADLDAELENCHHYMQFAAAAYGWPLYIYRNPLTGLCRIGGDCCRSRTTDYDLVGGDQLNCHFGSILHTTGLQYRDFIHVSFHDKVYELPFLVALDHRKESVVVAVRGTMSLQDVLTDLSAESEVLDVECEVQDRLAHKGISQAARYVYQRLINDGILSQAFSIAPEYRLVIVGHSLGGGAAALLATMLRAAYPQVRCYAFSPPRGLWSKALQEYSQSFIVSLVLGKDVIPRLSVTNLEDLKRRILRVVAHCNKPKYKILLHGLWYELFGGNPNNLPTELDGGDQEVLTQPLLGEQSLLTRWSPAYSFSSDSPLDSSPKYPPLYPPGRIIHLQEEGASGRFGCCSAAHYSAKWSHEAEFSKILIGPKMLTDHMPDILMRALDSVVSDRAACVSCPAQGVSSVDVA
sPLA2-III inh: Inhibits HGIII-sPLA2 liposome hydrolysis, primary screen | Q9NZ20 | QFRET BODIPY PC-A2 liposome hydrolysis, fluorescence | inhibition, % at 12.2 µM | 0.56% of 370,000 active | AID 743126;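 active = inhibition above mean plus 3 SD of compounds lying within the high and low control bounds, cut at about 19% in these data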;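 also: 0% = median of test compound wells and 100% = no enzyme DMSO wells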
Rtt109 HAT inh: C. albicans Rtt109 histone acetyltransferase inhibition | Q5AAJ8 | purified Rtt109/Vps75, ThioGlo CoA-SH fluorescence, 4 h | inhibition, % at 34.9 µM | 0.16% of 330,000 active | AID 540336;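 active = inhibition of at least 50% in every replicate; inconclusive = best replicate reaches 50% inhibition but some replicates fall short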
ABHD5-PLIN5 inh: blocks binding of human ABHD5 to perilipin-5; Q00G26+Q8WTS1; Split G. princeps luciferase complementation, luminescence, 4 h; inhibition, % at 4 µM; 0.78% of 360,000 active;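 active = inhibition above the mean inhibition across every tested compound plus 3 SD, cut at about 22% in these data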;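 also: 0% = DMSO only wells and the 100% control is not disclosed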
Cardio protect: protects H9c2 cardiomyocytes from peroxide injury. AID 588492. H2O2 injury protection, ATPLite, 2 h. protection from H2O2 cell death, % at 20 µM. 0.63% of 360,000 active;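 active = compounds giving at least 50% protection of heart cells from peroxide-induced death in the single-dose screen, raw or plate-pattern-corrected value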;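 also: 0% = DMSO wells with peroxide and 100% = DMSO wells without peroxide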
ABHD5 PLIN5 conf: ABHD5-PLIN5 interaction inhibition, confirmed; 67% of 2,200 active; biochemical ABHD5-PLIN5 interaction, luminescence; inhibition, % at 4 µM; shares compounds with ABHD5-PLIN5 inh; in the data active = inhibition above about 23%;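 also: 0% = DMSO vehicle wells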
HNF4 split-luc: counter-screen for ABHD5-PLIN5 inhibitors: HNF4 split-luciferase | shares compounds with ABHD5-PLIN5 inh | HNF4 dimerization, luminescence, biochemical | inhibition, % at 4 µM | 77% of 2,200 active | AID 651674;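 active = mean inhibition across replicate wells exceeding the computed hit threshold, cut at about 13% in these data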;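 also: light from luciferase halves that rejoin when HNF4 fusion proteins dimerize; 0% = DMSO only wells and the 100% control is not given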
* = called active by the depositor; i = inactive; ? = inconclusive; / = no result given. Only some compounds are listed: those with a hit (about 2.9% of all), similar ones and a draw of the others.

SMILES	Myeloid diff MLP	DAGLB inh	sPLA2-III inh	Rtt109 HAT inh	ABHD5-PLIN5 inh	Cardio protect	ABHD5 PLIN5 conf	HNF4 split-luc
CCCCN(C)CCCNC(=O)CS(=O)Cc1nc(-c2ccc(OC)c(OC)c2)oc1C (stereo unspecified)	i	1	-1	8	-1	-1	/	/
Cc1ccc(/C=C2\C(=O)Nc3ccccc32)o1	?	0	0	21	24*	-6	8	40*
CCCc1nc2sc3ccccc3c(=O)c2c(=O)n1Cc1ccco1	i	5	-2	13	28*	9	52*	74*
COc1ccc(C(=O)n2c(SC)nc3cc4c(cc32)OCCO4)cc1	i	0	3	-2	2	0	/	/
COc1ccc(-c2nc(N)c(C#N)c(-c3cccnc3)c2C)cc1	i	2	18	1	7	-2	/	/
COC(=O)c1ccccc1NC(=O)Nc1cc(C)ccn1	i	-2	9	12	3	-2	/	/
O=C1NC(=O)/C(=C/c2ccc(N3CCOCC3)o2)N1	i	0	2	-1	29*	-1	27*	47*
COc1ccc(NC(=S)N(CCCN2CCCC2)Cc2cccn2Cc2ccc(Cl)cc2)cc1Cl	i	-2	0	?	31*	-6	13	-10
CC1CCCCC1NC(=O)/C(C#N)=C/c1ccccc1F (stereo unspecified)	i	3	4	/	34*	0	82*	78*
O=[N+]([O-])/C=C/c1cn(Cc2ccc(F)cc2)c2ccccc12	i	2	-22	6	57*	-11	92*	68*
CCOc1cc(/C=N/O)ccc1OCc1ccc([N+](=O)[O-])cc1	i	-2	-4	0	10	0	/	/
O=C(N/N=C/c1ccc(N2CCOCC2)o1)c1ccccc1[N+](=O)[O-]	i	0	-4	4	22	8	/	/
COC(=O)CC1SC(=O)NC1=O (stereo unspecified)	i	-1	2	-4	39*	8	0	1
CC#CC[N+](C)(C)CCCCCCCCCCCC	?	3	-2	25	27*	-23	13	0
O=S(=O)(c1c(F)cccc1F)N1CCN(Cc2c(O)ccc3ccccc23)CC1	i	-5	1	1	27*	12	43*	77*
CC(C)c1nnc(NC(=O)c2nc(S(=O)(=O)Cc3ccccc3F)ncc2Cl)s1	/	/	3	/	/	/	/	/
Cc1ccc(N/C=C(\C2OC(=O)c3ccccc32)[N+](=O)[O-])c(C)c1 (stereo unspecified)	i	/	-1	-4	54*	-1	9	34*
CN(CCc1ccccn1)C(=O)CCC1CCCN(C(=O)c2cscn2)C1 (stereo unspecified)	i	1	-5	-3	0	3	/	/
COC(=O)C1=C(C)N(Cc2ccccc2)C(=NCc2ccccc2)N[C@H]1c1cccc(C(F)(F)F)c1	i	-1	/	8	2	-12	/	/
CCN(CC)Cc1c(O)ccc2c1O/C(=C\C=C\c1ccccc1)C2=O	/	-16	-32	-24	42*	7	20	20*
COc1ccccc1NC(=O)Nc1nc(CC(=O)NC2CCCC2)cs1	i	0	-4	10	0	6	/	/
O=C(/C=C/c1ccccc1)c1c[nH]c2ccccc12	i	0	-7	?	1	-14	/	/
COc1cccc(CC2(CO)CCCN(Cc3ccc(-c4ccco4)cc3)C2)c1 (stereo unspecified)	i	-2	-12	0	24*	10	22*	32*
COc1ccc(CNC(=O)CCCn2nc(C)n3ccnc3c2=O)cc1	i	3	2	-9	0	26	/	/
